# Measurements: PubChem BioAssay AID485364 (National Center for Advancing Translational Sciences (NCATS), 2010)
# The whole screen tested about 360,000 compounds, of which about 11,000 (3.1%) were called active. Not shown: some 4% with an inconclusive outcome. Calls come from the whole dose curve; as a rule, active = well fitted inhibition curve with a large enough effect; inconclusive = small, poorly fitted or top-dose-only effect; inactive = no such curve, though single readings can be large or run the other way. Many of the other results were omitted from the sample, so actives are more common in it than they were.
# Target: Schistosoma mansoni thioredoxin glutathione reductase (TGR) (UniProt Q962Y6)
# Assay: qHTS Assay for the Inhibitors of Schistosoma Mansoni Peroxiredoxins; note: nearly all actives have a fitted effect of over 60% in size
# Conditions: purified TGR, DTNB reduction, TNB absorbance 405 nm; series mostly up to 114 µM; activity change, negative = inhibition: at the top concentration
# Procedure, shortened: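 First, TGR (20 nM dispensed) and NADPH were mixed with compound. Second, a 15 min room-temperature incubation followed. Third, further NADPH and then DTNB were added to start the reaction. Finally, TNB absorbance was monitored kinetically.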
# % is set by controls: 0 for no effect and ±100 for the full control effect; potency is the fitted concentration of half-maximal effect.
SMILES,Potency,"activity change, negative = inhibition"
Cc1cccc(N2CCN(C(=O)Cn3ncc4c5ccccc5n(C)c4c3=O)CC2C)c1 (stereo not given),,5.55% (inactive)
COc1ccc(NC(=O)c2ccc3nc(C(C)C)oc3c2)cc1OC,,-0.734% (inactive)
COc1ccc(S(=O)(=O)NCc2cccn2Cc2cccc(C)c2)cc1,,-10.6% (inactive)
Cc1oc2cc(Br)c(O)c(Br)c2c1C(=O)c1ccccc1,15.8 µM (active),
CC(=O)N1CCc2cc(S(=O)(=O)NC(Cc3ccccc3)C(=O)NCc3ccc(C)cc3)ccc21 (stereo not given),,0.332% (inactive)
CN(C)S(=O)(=O)c1cccc(NC(=S)N/N=C/C(=O)c2ccccc2)c1,,-1.78% (inactive)
COc1ccc(-n2nc(C(=O)NCCc3ccc(Cl)cc3)c3c4ccccc4n(C)c3c2=O)cc1Cl,,8.82% (inactive)
CC1CCCN(CC(O)COCc2ccccc2)C1 (stereo not given),,1.25% (inactive)
O=C(CSc1nnc(-c2ccc(NS(=O)(=O)c3ccccc3)cc2)o1)NCC1CCCO1 (stereo not given),,1.62% (inactive)
CC(C)C(=O)Nc1nc2c(s1)CC(C(C)(C)C)CC2 (stereo not given),,-0.633% (inactive)
CCOC(=O)c1c(NC(=S)NC(=O)/C=C/c2cccs2)sc(C)c1C,,-1.8% (inactive)
O=C(c1ccc2c(c1)N(Cc1ccccc1)C(=O)c1ccccc1S2(=O)=O)N1CCC(Cc2ccccc2)CC1,,9.31% (inactive)
O=C(CCCCn1c(=O)c2ccccc2n(CC(=O)Nc2cccc(C(F)(F)F)c2)c1=O)NCc1ccc2c(c1)OCO2,,-1.07% (inactive)
COC(=O)c1ccccc1NC(=O)C(Cc1ccccc1)N1Cc2ccccc2C1=O (stereo not given),,-0.352% (inactive)
Cc1cccc(-n2ncc(Cl)c(Cl)c2=O)c1,28.2 µM (active),
CCC(=O)N1CCc2cc(S(=O)(=O)NC(Cc3ccccc3)C(=O)NCc3ccc(C)cc3)ccc21 (stereo not given),,-0.785% (inactive)
CCSc1nnc2c(n1)OC(c1ccc(OCC(=O)O)cc1)Nc1ccccc1-2 (stereo not given),,1.91% (inactive)
Cc1ccc2c(=O)cc(C(=O)Nc3sc4c(c3C(=O)NCc3cccnc3)CCCC4)oc2c1,,5.7% (inactive)
O=C(Nc1ccccc1-c1ccccc1)c1cccs1,,-1.38% (inactive)
COCCN(Cc1ccco1)C(=O)Cn1ncc2c([nH]c3ccccc32)c1=O,,-24.7% (inactive)
COC(=O)C1=CN(Cc2ccc(OC)cc2)C=C(C(=O)OC)C1c1ccc(O)c(OC)c1,,31.3% (inactive)
CCc1cc2c(cc(C(=O)OC)n2Cc2nc(-c3ccc(C)cc3)oc2C)s1,,6.16% (inactive)
CN(CCOc1ccccc1)C(=O)c1cc(-c2ccco2)nc2ccccc12,3.16 µM (active),
Cc1ccc(C(=O)N/C(=C\c2ccco2)C(=O)NC2CCS(=O)(=O)C2)cc1 (stereo not given),31.6 µM (active),
COC(=O)c1ccc(NC(=O)C(C)N2C(=O)c3ccccc3C2=O)cc1 (stereo not given),,5.73% (inactive)
CCOC(=O)c1cc2c(=O)n3ccccc3nc2n(CC2CCCO2)c1=NC(=O)c1ccc(C(C)(C)C)cc1 (stereo not given),,1.91% (inactive)
Cc1cc(SCc2c(F)cccc2Cl)nc(=O)[nH]1,,3.88% (inactive)
CCCCCn1c(=O)[nH]c2cc(C(=O)Nc3ccc(F)cc3)ccc2c1=O,,15.7% (inactive)

SMILES,Potency,"activity change, negative = inhibition"
O=[N+]([O-])c1cnc2ccc3ccccc3c2c1,,3.12% (inactive)
Cc1cc(C)c2c(n1)nn1c(-n3ccnc3)cc(C)nc21,35.5 µM (active),
CCc1ccc(N(CC)C(=O)CCn2cnc3onc(-c4ccc(F)cc4)c3c2=O)cc1,,-0.879% (inactive)
CCN(CC)S(=O)(=O)c1nnc(NC(=O)COc2ccccc2Cl)s1,,9.78% (inactive)
O=C(CSc1ccccc1)Nc1ccc(C(=O)Nc2cccc(O)c2)cc1,,1.07% (inactive)
CCc1nn(CC(=O)NCC(C)c2ccccc2)c(=O)c2cc3occc3n12 (stereo not given),,-3.19% (inactive)
CCCCc1ccc(NC(=S)NCCCN2CCOCC2)cc1,50.1 µM (active),
CCC(C)NC(=O)C1c2ccccc2C(=O)N1Cc1ccccc1 (stereo not given),,-5.66% (inactive)
COc1ccc(C(=O)Nc2ccc(F)cc2F)cc1,,6.18% (inactive)
Cc1ccc(-c2csc(-c3c[nH]c4ccccc34)n2)cc1,,11.5% (inactive)
COc1ccc(C(=O)Nc2ccc(-n3nncc3-c3ccccc3)cc2)cc1OC,,-2.17% (inactive)
CC(C)c1ccc(C2C(C#N)=C(N)Oc3c2oc(CO)cc3=O)cc1 (stereo not given),,17.8% (inactive)
CSc1ccc(CCNC(=O)c2ccc3c(c2)nc2n3CCOC2)cc1,,-0.625% (inactive)
COc1ccc(C(=O)CC2C(=O)N(C)C(=O)N(C)C2=O)cc1,25.1 µM (active),
CCOC(=O)c1c(NC(=O)/C=C/c2ccco2)sc(C)c1C,35.5 µM (active),
Cc1n[nH]c(=O)c2c(NC(=O)CSc3cc(Cl)ccc3Cl)oc(C)c12,,2.22% (inactive)
COc1cccc(CNC(=O)c2ccc3c(c2)sc2nc(-c4cccc(OC)c4)cn23)c1,,-0.0879% (inactive)
Cc1ccc2nc(NC(=O)c3nc(SCc4ccccc4F)ncc3Cl)sc2c1,,-1.27% (inactive)
O=c1cc(-c2ccccc2)n2c(SCc3ccccc3)nnc2[nH]1,,-4.13% (inactive)
CCN(CC(=O)NC(=O)NCc1ccccc1)Cc1nc2ccccc2c(=O)[nH]1,89.1 µM (active),
COc1ccc(N2C(=O)C3CCCN3C2c2cccs2)cc1 (stereo not given),,9.2% (inactive)
CCc1ccc(NC(=O)CN2C(=O)CCSc3ccc(S(=O)(=O)N4CCCC4)cc32)cc1,,-1.49% (inactive)
Cc1c(Cl)cccc1NC(=O)NCCCN1CCCC1=O,,0.302% (inactive)
O=C(Cc1ccc(-c2ccccc2)cc1)NC(c1ccccc1)c1ccccc1,,3.82% (inactive)
COc1ccc(Nc2cc(C(=O)NCCCN(C)c3ccccc3)c3ccccc3n2)c(OC)c1,,9.2% (inactive)
Cc1cc(C)c2nc(N(CCN(C)C)C(=O)/C=C/c3cccs3)sc2c1,,-18% (inactive)
O=C(/C=C/c1ccc([N+](=O)[O-])o1)NNC(=O)c1ccc(F)cc1,11.2 µM (active),
